Records with an inconclusive call do not appear. The source made the active and inactive calls. Rule for the calls: active = hit-call score of the fitted dose curve at least 0.9, where 1 is the maximum; inconclusive = response in the unintended direction; inactive = score below 0.9.

Estrogen receptor (Homo sapiens), sequence (P03372 whole entry, looked up): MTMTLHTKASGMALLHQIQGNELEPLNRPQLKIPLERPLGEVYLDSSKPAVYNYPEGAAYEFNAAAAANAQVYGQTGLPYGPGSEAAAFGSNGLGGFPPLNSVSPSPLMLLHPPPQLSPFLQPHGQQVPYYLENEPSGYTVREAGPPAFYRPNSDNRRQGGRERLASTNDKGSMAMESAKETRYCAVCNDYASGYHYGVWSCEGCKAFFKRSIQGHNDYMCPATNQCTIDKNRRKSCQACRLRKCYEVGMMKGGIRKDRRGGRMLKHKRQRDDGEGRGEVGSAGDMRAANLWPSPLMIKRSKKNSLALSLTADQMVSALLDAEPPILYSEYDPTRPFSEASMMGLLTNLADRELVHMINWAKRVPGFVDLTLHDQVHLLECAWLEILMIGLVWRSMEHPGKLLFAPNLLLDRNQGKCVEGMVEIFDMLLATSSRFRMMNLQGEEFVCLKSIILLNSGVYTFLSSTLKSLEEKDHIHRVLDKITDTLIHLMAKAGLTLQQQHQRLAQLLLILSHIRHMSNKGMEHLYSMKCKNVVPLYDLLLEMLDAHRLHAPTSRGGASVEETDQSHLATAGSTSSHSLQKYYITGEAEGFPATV

For one experiment, the target named is Estrogen receptor (Homo sapiens) (UniProt P03372). Description: NVS_NR_hER: NovaScreen (NVS) Nuclear Receptor Binding Assay for human Estrogen Receptor (ER) (AID 2283348). In a few lines:
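Radiodetection of ligand displacement in a lysate-based, cell-free format using MCF7 extracts, read at 18 hours. Duplicate 25 uM primary testing, then concentration series for actives.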
Consider `COc1ccc(-c2coc3cc(O)cc(O)c3c2=O)cc1`, for which the AC50 was 0.642 µM (active).
The same measure, in the same setting: as for `CC(CCC(=O)O)(c1ccc(O)cc1)c1ccc(O)cc1`, the figure is 4.34 µM (active).
For the compound `N=C1C=CC(=C(c2ccc(N)cc2)c2ccc(N)cc2)C=C1`, the compound was classed as inactive.
Same read-out and setting: as for `CC(C)(c1ccccc1)c1ccc(Nc2ccc(C(C)(C)c3ccccc3)cc2)cc1`, the entry is “inactive”; as for `CCCCCCCCCC[N+](C)(CCCCCCCCCC)CCC[Si](OC)(OC)OC`, “inactive”.
Still for that read-out and setting: as for `C=CC(=O)OCCCCCCOC(=O)C=C`, the entry is “inactive”; as for `CCCCCCCCCCCCCCCCCCOS(=O)(=O)O`, “inactive”.
Still for that read-out and setting: as for `O=S(=O)(O)c1ccc(Nc2nc(Nc3ccc(C=Cc4ccc(Nc5nc(Nc6ccc(S(=O)(=O)O)cc6)nc(N(CCO)CCO)n5)cc4S(=O)(=O)O)c(S(=O)(=O)O)c3)nc(N(CCO)CCO)n2)cc1`, the entry is “inactive”; as for `Oc1ccc(-c2ccccc2)c(Cl)c1`, “inactive”; as for `CCCCOC(=O)CCC(C)=O`, “inactive”.
With `C=C1C[C@H]2[C@@H]3C=C(C)C4=CC(=O)CC[C@]4(C)[C@H]3CC[C@]2(C)[C@@]1(OC(C)=O)C(C)=O`, the AC50 is 0.0185 µM (active).
For `CC(C)c1ccc(O)c(C(C)C)c1`, the result was inactive.
Take `CCCCCCCCCCCCc1ccc(O)cc1`: the half-maximal activity concentration (AC50) was 11 µM (active).
As for `CN(C)Cc1cc(CN(C)C)c(O)c(CN(C)C)c1`, the outcome was inactive.
Take `C[Si](C)(C)N[Si](C)(C)C`: the result was inactive.
Take `c1ccc(Nc2cccc3ccccc23)cc1`: the result was inactive.
For `N#Cc1ccc(C2CCCc3cncn32)cc1` (centres undefined), the AC50 is 4.33 µM (active).
For `CC(=O)OCc1ccccc1`, the result was inactive.
On the same count and under the same terms, as for `C=CC(=O)OCC(C)OCC(C)OCC(C)OC(=O)C=C` (centres undefined), the entry is “inactive”; as for `O=C(Nc1ccccc1)c1cc(Cl)ccc1O`, “inactive”; as for `Nc1ccc(O)c([N+](=O)[O-])c1`, “inactive”.
On the same count and under the same terms, as for `CC(C)=CCCC(C)=CC#N`, the entry is “inactive”; as for `Oc1ccccc1Cc1ccccc1O`, “inactive”.

The next experiment shares this target. The experiment can be described thus: OT_ER_ERaERa_1440: Odyssey Thera (OT) 24-hour HEK293T Protein-Complementation Assay for Estrogen Receptor-alpha/-alpha Homodimer (AID 2283349).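 Note: hits raise fluorescence above DMSO for agonists and antagonists alike.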 In a few lines: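 Stably transfected HEK293T; ERα LBD homodimer PCA. 24 h dosing, fluorescence intensity read, gain-of-signal vs DMSO.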
`COc1ccc(-c2coc3cc(O)cc(O)c3c2=O)cc1`: the AC50 is 13.7 µM (active).
On the same count and under the same terms, to `CC(CCC(=O)O)(c1ccc(O)cc1)c1ccc(O)cc1` belongs 55.5 µM (active).
For the compound `CCCCCCCCCC[N+](C)(CCCCCCCCCC)CCC[Si](OC)(OC)OC`, the call was inactive.
Still for that read-out and setting: to `O=C(O)C1CCC(C(=O)O)CC1` (centres undefined) belongs “inactive”.
Regarding `CCCCCCCCCCCCCCCCCCOS(=O)(=O)O`, the call was inactive.
Still for that read-out and setting: as for `CC(=O)OC(C)c1ccccc1` (centres undefined), the entry is “inactive”.
Still for that read-out and setting: as for `Oc1ccc(-c2ccccc2)c(Cl)c1`, the entry is “inactive”.
In the case of `CC(C)(C)NC(=O)[C@H]1CC[C@H]2[C@@H]3CC[C@H]4NC(=O)C=C[C@]4(C)[C@H]3CC[C@]12C`, the concentration at half-maximal activity (AC50) was 75 µM (active).
Turning to `CC(C)c1cc(C(C)C)cc(C(C)C)c1`, the compound was classed as inactive.
Same read-out and setting: as for `CC(C)c1ccc(O)c(C(C)C)c1`, the entry is “inactive”; as for `CCN1CN(CC)CN(CC)C1`, “inactive”.
Still for that read-out and setting: as for `CC(C)(C)C1CCC(=O)CC1`, the entry is “inactive”; as for `C[Si](C)(C)N[Si](C)(C)C`, “inactive”.
For the compound `CCCCCC[C@@H](O)C/C=C\CCCCCCCC(=O)OCC(O)CO` (some centres undefined), the compound was classed as inactive.
Consider `c1ccc(Nc2cccc3ccccc23)cc1`, for which the concentration at half-maximal activity (AC50) is 63.1 µM (active).
Take `O=C(Nc1ccccc1)c1cc(Cl)ccc1O`: the outcome was inactive.
